Assay outcomes from PubChem BioAssay.
BioA inh – blocks M. tuberculosis BioA enzyme activity. inhibition, % at 9.99 µM. purified M. tuberculosis BioA enzyme, plate reader. 360,000 tested, 0.096% active. AID 602481; in the data active = inhibition above about 40%; inconclusive = no clear call, values can overlap the other calls
Vc quorum ag – quorum light induction in luxS cqsA deficient V. cholerae; V. cholerae BH1578 lux reporter, luminescence, 6 h; activation, % at 18.7 µM; 350,000 tested, 0.16% active; AID 588436; in the data active = activation mostly above about 9.7%, no sharp cut-off; inconclusive = no clear call, values can overlap the other calls; inactive = mostly below about 3.7%
TcdB inh – inhibitors of Clostridioides difficile toxin B glycohydrolase; 350,000 tested, 0.24% active; TcdB glycohydrolase enzymatic assay, plate reader; P18177; inhibition, % at 9.99 µM; in the data active = inhibition above about 10%
Y pestis TopoI – blocks Yersinia pestis topoisomerase I activity; 360,000 tested, 0.064% active; activity, % at 10 µM; Y. pestis Topo-I cleavage product accumulation, plate reader; AID 504884; in the data active = activity above about 50%, passing the limit was not always enough; inconclusive = no clear call, values can overlap the other calls
FadD28 FP inh – M. tuberculosis FadD28 bisubstrate binding inhibition. FadD28 bisubstrate probe binding, fluorescence polarization. inhibition, % at 12.5 µM. 360,000 tested, 0.22% active. AID 588549; in the data active = inhibition above about 8.5%, passing the limit was not always enough; inconclusive = no clear call, values can overlap the other calls
Numbers stand for hits; i = inactive; ? = inconclusive; nt = not tested or not shown; + = active, no number. Sampled rows, rich in hits. Any-hit rate of the full collection: about 0.61%.

SMILES	BioA inh	Vc quorum ag	TcdB inh	Y pestis TopoI	FadD28 FP inh
Cc1ccc(/C=C/C(=O)N2CCCC(C)C2)cc1 (stereo not given)	i	i	i	i	i
COc1ccccc1C=C1SC(=S)NC1=O	nt	i	11	i	i
O=C(N/N=C/c1c(O)n(Cc2ccccc2)c(=O)[nH]c1=O)c1ccccc1O	nt	i	nt	i	i
CCOC(=O)Cn1c(C(F)(F)F)nc2nc(Cl)c(Cl)nc21	nt	i	12	i	i
C/C(=N\OCC(=O)N/N=C/c1ccccc1)c1cccs1	i	i	nt	i	i
Cc1ccc(N2C(=O)C3Sc4[nH]c(=O)sc4C(c4ccccc4)C3C2=O)cc1 (stereo not given)	i	+	nt	i	i
C[C@@H]1CN([C@H](C)CO)S(=O)(=O)c2ccc(-c3ccc(C#N)cc3)cc2O[C@H]1CN(C)C	i	nt	i	nt	nt
CCN1[C@@H]2c3ccc(-c4ccncc4)c(=O)n3C[C@H]1[C@H](CO)[C@H]2C(=O)NCc1ccccc1	i	nt	i	nt	nt
O=C(C[C@@H]1CC[C@@H]2[C@H](COC[C@@H](O)CN2C(=O)c2ccccn2)O1)NC1CCC1	i	nt	27	nt	nt
C/C(=N\NC(=O)CSc1nnc(C)s1)c1ccc(O)cc1	nt	i	i	i	i
COC(=O)C(Cc1ccccc1)NC(=O)CSc1nc(C)cc(=O)[nH]1 (stereo not given)	i	i	22.0	i	i
COC(=O)c1ccc(COc2ccc(/C=N/Nc3cccc(C(=O)O)c3)cc2)cc1	nt	i	i	i	11
O=C(NCCC1CCCCN1S(=O)(=O)c1ccccc1)C(=O)NCc1ccccc1F (stereo not given)	i	i	i	i	i
O=[N+]([O-])c1cc([N+](=O)[O-])c2oc(-c3ccccc3)c(Br)c2c1O	i	i	nt	i	26
C[C@@H]1CN([C@H](C)CO)S(=O)(=O)c2ccc(-c3ccncc3)cc2O[C@@H]1CN(C)Cc1ccc(Oc2ccccc2)cc1	i	nt	11.2	nt	nt
NC(=O)NC(=O)Nc1ccccc1Cl	i	i	nt	i	i
COc1ccc(NC(=O)Nc2ccc3c(c2)[C@@H]2C[C@H](CC(=O)NCc4ccc5c(c4)OCO5)O[C@@H](CO)[C@@H]2O3)cc1	i	nt	i	nt	nt
O=C(CSc1nnc(COc2ccc(Cl)cc2)o1)N1CCCC1	i	i	i	i	nt
O=C(NCc1nnc2c(C(F)(F)F)cc(Cl)cn12)c1cccnc1	i	i	12	i	i
CC(=O)Nc1ccc2c(O)cc(S(=O)(=O)O)cc2c1	i	i	i	i	i
CCCOc1ccc(C2=CC(=O)C[C@H](c3ccc(OC)cc3)C2)cc1	i	i	i	60	i
COc1cc(/C=C/C(=O)c2ccc([N+](=O)[O-])o2)ccc1O	i	i	12	i	i
C[C@H]1CN([C@@H](C)CO)C(=O)c2cccc(NC(=O)CCCCCC(=O)Nc3ccccc3N)c2O[C@H]1CN(C)C	nt	nt	i	nt	nt
Cc1ccc(-c2nc3sc4c(c3c(=O)n2N)CC(C)(C)OC4)cc1	i	17	nt	i	i
Nc1ccc2nc(-c3ccccc3)[nH]c2c1	i	i	nt	i	i
SMILES	BioA inh	Vc quorum ag	TcdB inh	Y pestis TopoI	FadD28 FP inh
COc1cc(/C=C/C(=O)OCC(=O)NC(=O)NC(C)C)ccc1O	i	i	12	i	i
COCC#Cc1ccc2c(c1)O[C@@H](CN(C)C(=O)C1CC1)[C@@H](C)CN([C@@H](C)CO)S2(=O)=O	i	nt	i	nt	nt
COc1ccc(S(=O)(=O)O)cc1P(=O)(c1ccccc1)c1ccccc1	i	i	i	i	i
Cc1onc(-c2ccccc2)c1C(=O)N/N=C/c1cn(C)c2ccccc12	i	i	13	i	i
COC(=O)C[C@@H]1C[C@@H]2c3cc(NS(=O)(=O)c4ccccc4)ccc3O[C@@H]2[C@H](CO)O1	i	nt	nt	nt	nt
NNc1ccc([N+](=O)[O-])c2[nH][nH]c(=O)c12	i	i	i	i	16.0
CC1=C(C#N)c2nc(N)c(C#N)c(C)c2/C1=C\c1ccc(-c2ccccc2C(=O)O)o1	nt	i	i	i	11.8
O=C(C1CC1)N1CCCCN2[C@H](C1)[C@H](c1ccc(-c3ccncc3)cc1)[C@@H]2CO	i	nt	nt	nt	nt
Cc1ccc(C2=NS(=O)(=O)N(C)C(C(=O)NCc3cccs3)=C2)cc1	i	i	19	i	i
Cc1c(CCCC(=O)O)sc(N)c1C(=O)c1cccc(C(F)(F)F)c1	i	i	11	i	i
Cc1cccc(/C=N/NC(=O)c2c(-c3ccccc3)noc2C)c1O	i	i	i	i	i
Cc1cc(/C=C(\C#N)C(=O)Nc2ccccc2)c(C)n1-c1ccc2c(c1)OCO2	i	i	i	i	i
O=C(C[C@H]1C[C@@H]2c3cc(NC(=O)NC4CCCC4)ccc3O[C@@H]2[C@@H](CO)O1)NCc1ccccc1	i	nt	i	nt	nt
O=C(NN=C1CCCC1)c1cc(Cl)cc(Cl)c1O	i	i	i	i	20
O=S(=O)(O)c1cc(O)c2ccc(Nc3ccccc3)cc2c1	i	i	i	i	24
COCC(=O)N(C)C[C@@H]1Oc2cc(C#C[C@H](C)O)ccc2S(=O)(=O)N([C@H](C)CO)C[C@@H]1C	i	nt	i	nt	nt
C[C@@H]1CN([C@H](C)CO)S(=O)(=O)c2ccc(/C=C/c3ccccc3)cc2O[C@H]1CN(C)C(=O)CN1CCOCC1	i	nt	i	nt	nt
CCOc1ccc(NC(=O)c2ccc(CC)s2)c([N+](=O)[O-])c1	i	i	10	i	i
CCCCOCCCNC(=O)c1cccs1	i	i	nt	i	i
Cc1scc(C(=O)N2CCN(c3ccc(Cl)cc3)CC2)c1C	i	i	11	i	i
CC(=O)c1c(N2CCN(c3ccccc3)CC2)nc(=S)n(-c2ccccc2)c1C	i	nt	nt	i	i
Cn1cnnc1SCC(=O)NC(=O)NC1CCCC1	i	i	nt	i	i
CCCNC(=O)N1C[C@@H](C)[C@@H](OC)CN(C)C(=O)c2ccc(NC(C)=O)cc2OC[C@H]1C	i	nt	i	nt	nt
O=C(C[C@H]1CC[C@H]2[C@@H](COC[C@H](O)CN2C(=O)Nc2ccc(Cl)c(Cl)c2)O1)NCc1ccncc1	i	nt	13	nt	nt
CN(CCN1CCOCC1)C(=O)CC1C(=O)NCCN1Cc1ccccc1C(F)(F)F (stereo not given)	i	i	19	i	i
SMILES	BioA inh	Vc quorum ag	TcdB inh	Y pestis TopoI	FadD28 FP inh
C/C(=N\OCC(=O)N/N=C/c1ccccc1O)c1cccs1	i	33.3	nt	i	i
OC[C@@H]1[C@@H](c2ccccc2)C2(CN(CC3CCOCC3)C2)N1Cc1nccs1	nt	nt	i	nt	nt
N=c1c2c(-c3ccccc3)c(-c3ccccc3)n(Cc3ccco3)c2ncn1CCCN1CCOCC1	nt	i	i	i	8.8
O=S(=O)(O)c1cccc2c(N=Nc3ccc(O)c4ncccc34)cccc12	i	i	i	i	28
COc1cc(C(=O)Nc2ccc(C(C)=O)cc2)c(Br)c(OC)c1OC	i	i	nt	i	i
C/C=C/c1ccc([C@H]2[C@@H](CO)N(C(=O)CC)[C@H]2CN(C)S(C)(=O)=O)cc1	i	nt	nt	nt	nt
